hERG WT inh: KCNH2 (human, wildtype) channel inhibition | Q12809 | U2OS, BacMam KCNH2, thallium flux FluxOr; hits give low values | activity change, % at 1.84 µM | hit rate 0.37% among 340,000;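 active = maximum activity change below -70%; inconclusive = maximum activity change between -70% and -50%; inactive = maximum activity change above -50%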
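U2OS cells were transduced with wild-type KCNH2 virus (2.03 x 10^8 / mL) for 4 h at room temperature, then cultured overnight at 37 C. Thallium flux was read with FluxOr dye. Rate constants were normalized to DMSO controls.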
KCNH2 3.1 block: KCNH2 3.1 (human) potassium channel inhibition; U2OS KCNH2 3.1, thallium flux FluxOr; hits give low values; activity change, % (tested at about 1.8 µM); hit rate 0.95% among 340,000; AID 720553;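 active = maximum activity change below -70%; inconclusive = maximum activity change from -70% to -50%; inactive = maximum activity change above -50%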;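 also: thallium influx rate constant from kinetic fluorescence after stimulation buffer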
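Thallium flux via FluxOr fluorescence (Red40 quencher, 45 min loading) in U2OS cells virally expressing the KCNH2 3.1 isoform (1.77 x 10^8 /mL virus, overnight at 37 C). Rate constants from 2-min kinetic reads post-stimulation, normalised to positive and negative controls.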
Luc counter: counter-screen: inhibitors of Kinase-Glo firefly luciferase; Potency, µM (highest dose often 38.3 µM), without a hit: at the highest dose activity change, negative = inhibition, hits mostly inhibitors; Q27757; hit rate 0.28% among 200,000; Kinase-Glo luciferase, ATP luminescence, 8 min; AID 1379; active = well fitted inhibition curve with a large enough effect; inconclusive = small, poorly fitted or top-dose-only effect; also: potency is read from the fitted curve at half-maximal effect; nearly all actives have a fitted effect of over 60% in size
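Luminescence was the read-out, taken after 8-minute incubation at ambient temperature. Luciferase turned over luciferin with 10 uM ATP in imidazole pH 7.2 buffer containing KCl, MgCl2, Tween 20 and BSA.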
Numbers without * were called inactive; ? = inconclusive; / = not tested or not shown; [ ] = remark or other dose. Compounds with a hit are over-represented: about 1.2% of the library has one in this group of screens. % is scaled to controls: 0 for no effect and ±100 for the full control effect.

SMILES	hERG WT inh	KCNH2 3.1 block	Luc counter
CC(OC(=O)c1cccc(S(=O)(=O)N(C)C)c1)C(=O)NCc1ccc2c(c1)OCO2 (configuration not stated)	23.8	6.3	/
COc1ccc(C)cc1NC(=O)C(c1ccccc1)N1CCN(CC(=O)NC2CC2)CC1 (configuration not stated)	10.9	-5.5	/
O=c1[nH]c(C2CCN(S(=O)(=O)c3ccc(S(=O)(=O)NC4CC4)cc3)CC2)nc2c1nnn2Cc1cccc(F)c1	0.3	9.0	/
CC(C)[C@@H](C(=O)NC1CCN(Cc2ccccc2)CC1)N1C(=O)N2CCc3c([nH]c4ccccc34)[C@@]2(C)C1=O	?	-86.8*	/
COc1cccc(NC(=O)c2ccc(S(=O)(=O)N3CCCC3)cc2)c1	12.6	-16.0	/
N#CC1=C(N)OC2=C(CC/C2=C\c2ccccc2)C1c1ccccc1 (configuration not stated)	-72.7*	-46.2	-2.4%
N#Cc1ccc(OCC(=O)OCC(=O)N2CCc3ccccc32)cc1	14.8	-2.9	/
Cc1ccc(S(=O)(=O)NC(C)C(=O)OCC(=O)Nc2sccc2C(N)=O)cc1 (configuration not stated)	-15.1	-9.4	/
COc1ccc(C(=O)NCC(C)(c2ccccc2)c2ccccc2)cc1S(=O)(=O)N1CCOCC1	-2.5	-5.8	/
COc1ccc(S(=O)(=O)N2CCN(C)CC2)cc1NC(=O)c1ccccc1C	1.5	-29.4	/
CN(C(=S)NC(=O)c1ccc(F)cc1)C1CCCCC1	-2.5	-0.6	/
COc1ccc(NC(=O)Nc2c(O)ccc3ccccc23)cc1	-3.0	-12.1	/
O=C(Nc1ccn(CCCN2CCN(c3ncccn3)CC2)c(=O)n1)OCc1ccccc1	-73.7*	-2.4	/
O=C(COC(=O)c1ccc2c(c1)OCCO2)NCCc1ccccc1	3.4	4.9	/
NS(=O)(=O)c1ccc(CNC(=O)c2cc(-c3ccccc3)nc3ccccc23)cc1	0.4	-7.0	/
CN(C)c1ccc(C=Nc2ccc(N(C)C)cc2)cc1	-7.5	-11.0	-9.9%
CCN(CC(=O)Nc1ccc(OC(F)F)cc1)C1CCCCC1	-8.2	-92.0*	-1.7%
O=c1[nH]cnc2c1nc(NCc1ccccc1)n2C1O[C@@H](CO)[C@H](O)[C@@H]1O (some centres not stated)	11.7	9.6	/
O=CN1CCCN(C(=O)CC2C(=O)NCCN2Cc2cccc(Oc3ccccc3)c2)CC1 (configuration not stated)	-2.6	3.2	/
Nc1[nH]c(=S)[nH]c(=O)c1-c1ccccc1	-182.9*	6.9	-1.6%
COc1cccc(-c2sc3ccccc3c2-c2ccc(OCCN3CCCC3)cc2)c1	18.4	-8.8	/
CC(=O)Oc1ccc2c(=O)c(-c3nc4ccccc4s3)coc2c1	-0.3	6.0	10µM*
c1ccc(CN2CCC3CC2c2ccc(N4CCOCC4)cc23)cc1 (configuration not stated)	12.9	0.1	/
CC1CN(CC(O)COc2ccc(C(C)C)cc2)CC(C)O1 (configuration not stated)	9.3	-2.2	-0.4%
COc1ccc(NC(=O)CN2CCN(CC(=O)Nc3ccc(F)cc3F)CC2)cc1	-120.4*	-117.0*	/
SMILES	hERG WT inh	KCNH2 3.1 block	Luc counter
O=C(C(=O)c1ccc(O)c(O)c1)c1ccc(O)c(O)c1	5.9	-6.4	/
C[C@H](CO)N1C[C@H](C)[C@@H](CN(C)C(=O)Nc2ccc3c(c2)OCO3)Oc2ccc(NC(=O)Nc3ccc(C(F)(F)F)cc3)cc2C1=O	-2.3	5.0	/
COc1ccc(CCNC(=O)c2cc(-c3ccccn3)nc3ccccc23)cc1	-3.7	-9.8	/
O=C(Nc1ccc2c(c1)OCCO2)c1cccs1	-2.7	20.5	?
CCCCN(C(=O)C1CC(=O)N(CCc2ccc(OC)c(OC)c2)C1)c1c(N)n(CCCC)c(=O)[nH]c1=O (configuration not stated)	-0.6	18.7	/
CN(Cc1ccccc1F)C(=O)CCNC(=O)c1ccc(C(C)(C)C)cc1	-8.3	13.4	/
O=C(/C=C/c1ccc([N+](=O)[O-])cc1)N1CCN(c2ccccc2F)CC1	7.8	-33.9	-0.8%
O=C1c2ccccc2-c2nnc(-c3ccc(O)cc3)cc21	-13.5	1.9	11.2µM*
O=C(Nc1nccs1)c1cc2sccc2n1Cc1ccc(F)cc1	-17.9	-17.2	0.3%
Cc1ccccc1-c1cc2c(nn1)-c1ccccc1C2=O	2.4	1.5	5.01µM*
COc1ccccc1CN(C)C(=O)CSc1nnc(C2CC2)n1C1CC1	0.0	20.0	/
CCOCCN(C(=O)c1ccccc1Cl)c1cccc(C)c1C	-7.0	11.6	/
Cc1ccc(Sc2cc(C(=O)NCCN(C)C)c3ccccc3n2)cc1	6.3	-96.1*	/
N#CC1=C(N)OC2=C(CC/C2=C\c2ccccc2Cl)C1c1ccccc1Cl (configuration not stated)	-9.3	1.3	-2.0%
O=C(NCc1ccncc1)/C(=C\c1ccc(F)cc1)NC(=O)c1ccccc1	-5.0	?	-0.4%
CC1=C(C(=O)N2CCOCC2)CC(CC(=O)NCCCCc2ccccc2)C(=O)N1Cc1ccc(C(C)(C)C)cc1 (configuration not stated)	12.4	-17.8	/
O=C(CSc1nnc2c(n1)[nH]c1ccccc12)NCc1ccco1	-1.7	-2.7	-1.4%
CN1C2CCC1CC(N(CCc1ccccc1)C(=O)c1ccc(Cl)cc1)C2 (configuration not stated)	-39.7	?	/
O=C(NCCN1CCOCC1)c1cc(-c2cccs2)on1	-11.4	-172.0*	1.0%
O=c1cc(-c2ccccc2)[nH]c2ccc(F)cc12	-12.4	-98.5*	0.6%[39.9 µM]
Cc1ccc(Nc2nc3ccc(Cl)cc3n3cnnc23)cc1F	-126.5*	-0.9	/
COc1ccc(NC(=O)CN2CCN(c3ccccc3Cl)CC2)cc1	10.9	-8.0	-2.6%
CCOc1ccc(S(=O)(=O)N(C)CC(=O)N2CCCC2)cc1	-8.9	-99.6*	/
COc1ccccc1NC(=O)CN1CCN(CC(=O)Nc2ccc(OCc3ccccc3)cc2)CC1	-24.8	-78.7*	0.8%
Cc1ccccc1Cn1c(=N)n(CC(O)c2ccco2)c2ccccc21 (configuration not stated)	50.6	-21.8	3.7%
SMILES	hERG WT inh	KCNH2 3.1 block	Luc counter
CC(CC(F)(F)F)N1CCC(n2nccc2NC(=O)CCOc2ccccc2)CC1 (configuration not stated)	-12.7	2.6	/
CCc1ccccc1NC(=O)COC(=O)C1C2CC3OC(=O)C1C3C2 (configuration not stated)	2.7	11.3	/
O=C(OCc1ccccc1)/C(=C/c1cccc2ccccc12)NC(=O)c1ccccc1	-6.7	-26.0	2.6%
Cc1cc(C)cc(NC(=O)COC(=O)CCCC2=NS(=O)(=O)c3ccccc3N2)c1	-110.3*	1.1	0.0%
CCOc1ccc(Oc2ccc(S(=O)(=O)N3CCOCC3)cc2NC(=O)CCNC(C)=O)cc1	-7.3	23.2	/
O=C(O)c1nc(NCCc2ccccc2)ncc1Cl	-112.7*	-179.7*	/
CN1CC(=O)N/C1=N\C(=O)Nc1ccc(O)cc1	-0.4	-2.1	/
O=C(Nc1ccn(CCCN2CCN(Cc3ccc(F)cc3)CC2)c(=O)n1)OCc1ccccc1	6.6	-27.0	/
O=C(COC(=O)c1cc(=O)[nH]c(=O)[nH]1)Nc1cccc(S(=O)(=O)N2CCOCC2)c1	-31.2	-23.0	2.3%
COc1ccccc1NS(=O)(=O)c1ccc(C(=O)Nc2ncccc2O)cc1	-3.9	10.9	/
O=c1c2ccccc2cnn1CCOc1cccc(Br)c1	-8.4	1.3	/
C/C=C/c1ccc(OCC(O)CN(C)Cc2ccc(SC)cc2)c(OC)c1 (configuration not stated)	?	-112.3*	/
